{"source": "the supplement of paper PMC9694430"}
{"tested_on": "LOC_OS01G01410-cb001", "assay": "thermal shift delta Tm vs DMSO control; higher = stronger stabilization (binding)", "settings": "12.5 µM; protein concentration 2 µM", "method_in_brief": "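The melting temperature shift given here is a triplicate mean, measured against protein that received only DMSO. Melting temperatures came from Boltzmann fits of differential scanning fluorimetry data on E. coli-expressed, purified rice kinase domain constructs. Each 19.5 μl well contained 2 μM kinase, 100 mM potassium phosphate pH 7.5, 150 mM NaCl, 10% glycerol, 5 × SYPRO Orange and compound in DMSO. Plates were scanned from 25°C to 95°C at 0.05°C/s.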", "units": {"thermal shift delta Tm": "°C"}}
{"smiles": "Cc1nc(NC(=O)N2CCC[C@H]2C(N)=O)sc1-c1ccnc(C(C)(C)C(F)(F)F)c1", "note": "[Alpelisib (BYL719)]", "thermal shift delta Tm": 0.28}
{"smiles": "O=C(NCCO)c1cccc(-c2cc(Nc3ccc(OC(F)(F)F)cc3)ncn2)c1", "thermal shift delta Tm": 0.32}
{"smiles": "C[C@@H](Nc1cc(F)cc(F)c1)c1cc(C(=O)N(C)C)cc2c(=O)cc(N3CCOCC3)oc12", "thermal shift delta Tm": 0.11}
{"smiles": "C[C@@H]1COCCN1c1cc(=O)n2c(n1)N(Cc1cncc(Cl)c1)[C@H](C(F)(F)F)CC2", "thermal shift delta Tm": 0.21}
{"smiles": "CNc1nc(-c2ccc3c(N)n[nH]c3c2)cc(N2C[C@@H](C(=O)NC3CCCCC3)CC[C@H]2C)n1", "thermal shift delta Tm": -0.44}
{"smiles": "COc1cc(N2CCC(N(C)C)CC2)ccc1Nc1ncc(Cl)c(Nc2ccccc2P(C)(C)=O)n1", "thermal shift delta Tm": 0.42}
{"smiles": "CN1CCN(c2ccc3nc(-c4c(N)c5c(F)cccc5[nH]c4=O)[nH]c3c2)CC1", "note": "[Dovitinib (TKI258) Lactate]", "thermal shift delta Tm": 5.96}
{"smiles": "N#C/C(=C(/N)Sc1ccc(N)cc1)c1ccccc1C(F)(F)F", "thermal shift delta Tm": 1.06}
{"smiles": "Cc1c(C(=O)N2CCOc3ccc(-c4ccc(N)nc4)cc3C2)ccc(S(C)(=O)=O)c1F", "thermal shift delta Tm": 0.69}
{"smiles": "CCOc1cc2ncc(C#N)c(Nc3ccc(F)c(Cl)c3)c2cc1NC(=O)/C=C/CN(C)C", "note": "[Pelitinib (EKB-569)]", "thermal shift delta Tm": 0.85}
{"smiles": "Oc1ccc(Nc2nc(-c3ccc(Cl)cc3)cs2)cc1", "thermal shift delta Tm": 1.11}
{"smiles": "O=C(Nc1ccccc1C(=O)NC1CCCCNC1=O)c1cc2ccccc2s1", "note": "(centres undefined)", "thermal shift delta Tm": -0.16}
{"smiles": "CC(C)c1c2cc(-c3ccnc(NC4CCC(NC5CCOCC5)CC4)n3)ccc2nn1C", "note": "(centres undefined)", "thermal shift delta Tm": 1.15}
{"smiles": "NCC(=O)Nc1ccc(-n2nc(C(F)(F)F)cc2-c2ccc3c(ccc4ccccc43)c2)cc1", "thermal shift delta Tm": 1.11}
{"smiles": "Cc1cc(NC(=O)c2cccc(NC(=O)/C=C/CN(C)C)c2)ccc1Nc1nccc(-c2cccnc2)n1", "thermal shift delta Tm": 1.77}
{"smiles": "N#Cc1ccc2ncnc(NCCc3ccccc3)c2c1", "note": "[Senexin A]", "thermal shift delta Tm": 1.49}
{"smiles": "CCOc1cn(-c2ccc(F)cc2C)nc1C(=O)Nc1ccc(Oc2ccnc3cc(OC)c(OC)cc23)c(F)c1", "thermal shift delta Tm": 0.08}
{"smiles": "Fc1ccc2[nH]ccc2c1-c1nc(N2CCOCC2)c2sc(CN3CCN(CC4CC4)CC3)cc2n1", "thermal shift delta Tm": 0.26}
{"smiles": "COc1cccc2cc(-c3nc([C@H]4CC[C@H](C(=O)O)CC4)n4ncnc(N)c34)[nH]c12", "thermal shift delta Tm": 0.94}
{"smiles": "N#Cc1cnc(Nc2cc(NC[C@H]3CNCCO3)c(C(F)(F)F)cn2)cn1", "thermal shift delta Tm": 0.36}
{"smiles": "O=C(NOCCO)c1ccc2cncn2c1Nc1ccc(I)cc1F", "thermal shift delta Tm": 1.18}
{"smiles": "COc1cc2c(Nc3ccc(NC(=O)c4ccccc4)cc3)ncnc2cc1OCCCN1CCOCC1", "thermal shift delta Tm": 2.69}
{"smiles": "NC(=O)Nc1cc(-c2cccc(F)c2)sc1C(=O)N[C@H]1CCCNC1", "thermal shift delta Tm": 0.37}
{"smiles": "CNC(=O)c1ccc(-c2cnc3ncc(Cc4ccc5ncccc5c4)n3n2)cc1F", "thermal shift delta Tm": 0.07}
